This note sets out measurements from PubChem BioAssay (NCI).

Some test systems named below: NCI-H23 lung; NCI-H226 lung; NCI-H322M lung; HOP-62 NSCLC; NCI-H460 lung; HOP-92 NSCLC; NCI-H522 lung; A549/ATCC NSCLC; 786-0 renal; COLO 205 colon.
Test in all cases: NCI-60 one-dose screen, 48 h (100 = growth as untreated, 0 = no growth, -100 = all killed)
Holding throughout (settings): 10 µM unless noted

Compounds without any hit were thinned out: in the full panel of roughly 83,000, 20% have a hit.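 Interpretation: 100, growth as untreated; towards 0, rising growth inhibition; 0, no net growth; 0 to -100, cell death. Compounds scoring below 10 were considered active.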 Values without a mark were called inactive. Activity calls are given as the source filed them.

With `OC(COc1ccccc1)CN1CCN(c2ccc(Cl)cc2)CC1` (stereo not given), the growth in the assay with NCI-H23 lung is 95%; with NCI-H226 lung, 95.3%; with NCI-H322M lung, 115%; with HOP-62 NSCLC, 123%; with NCI-H460 lung it was 105%; with HOP-92 NSCLC, 80.5%. The growth in the assay with NCI-H522 lung is 98.3%; with A549/ATCC NSCLC, 87.1%; in the assay on 786-0 renal it was 102%; in the assay with COLO 205 colon, 99.3%.

In the case of `CCOC(=O)CC1C(COC(=O)NC)OC(n2cnc3c(NC(=O)Nc4ccccc4)ncnc32)C1O[Si](C)(C)C(C)(C)C` (stereo not given), the growth was 81% with NCI-H23 lung; 55.5% in the assay with NCI-H226 lung; 91.1% in the assay on NCI-H322M lung; 77.4% with HOP-62 NSCLC; 13.2% with NCI-H460 lung; 62.1% with HOP-92 NSCLC. Moreover, the growth in the assay with NCI-H522 lung is 45.3%; in the assay with A549/ATCC NSCLC it was 51.3%; with 786-0 renal, 72.5%; in the assay with COLO 205 colon it was 67.4%.

For `CS(=O)(=O)N(c1cc(-c2ccc3ncnc(Nc4ccc(F)c(Cl)c4)c3c2)cnc1Cl)S(C)(=O)=O`, the growth with NCI-H23 lung was 34.7%; in the assay on NCI-H226 lung, 59.1%; with NCI-H322M lung it was 34.8%; in the assay with HOP-62 NSCLC it was 42%; in the assay on NCI-H460 lung, 34.2%; in the assay with HOP-92 NSCLC it was -12.2% (active). The growth in the assay on NCI-H522 lung is 52.5%; in the assay with A549/ATCC NSCLC, 57.3%; in the assay with 786-0 renal it was 35%; in the assay on COLO 205 colon, 45.1%.

For `O=c1c2cccc(Cl)c2sc2c(NCCCNCCO)nc3ccccc3c12`, the growth is 52.4% with NCI-H23 lung; 67.7% in the assay on NCI-H226 lung; 44% in the assay on NCI-H322M lung; 39.6% with HOP-62 NSCLC; -86.2% (active) in the assay with NCI-H460 lung; -0.275% (active) with HOP-92 NSCLC. Besides, the growth with NCI-H522 lung was 49.5%; with A549/ATCC NSCLC, 27.5%; with 786-0 renal, 45.6%; in the assay on COLO 205 colon, -61.4% (active).

For `Cc1ccc2nc(NC(=O)CSc3nc(Cl)c(C#N)c(-c4ccccc4)n3)sc2c1`, the growth in the assay on NCI-H23 lung was 97.9%; in the assay with NCI-H226 lung, 107%; in the assay on NCI-H322M lung it was 101%; in the assay on HOP-62 NSCLC, 102%; in the assay on NCI-H460 lung, 106%; in the assay with HOP-92 NSCLC it was 95%. Also, the growth is 86.9% with NCI-H522 lung, 98.6% in the assay on A549/ATCC NSCLC, 103% in the assay with 786-0 renal and 110% in the assay with COLO 205 colon.

As to `NCCOc1ncccc1/C=C1\C2C=CC=CC2C2C=CC(F)=CC12` (stereo not given), the growth in the assay with NCI-H23 lung was 2.79% (active); with NCI-H226 lung it was -26.2% (active); in the assay on NCI-H322M lung, 64.5%; with HOP-62 NSCLC, 10.5%; in the assay with NCI-H460 lung it was -22% (active); in the assay with HOP-92 NSCLC, 28.9%. Further, the growth with NCI-H522 lung is 47.8%; in the assay on A549/ATCC NSCLC, -56.5% (active); in the assay on 786-0 renal it was 1.24% (active); in the assay with COLO 205 colon, 27.2%.

Consider `COc1ccc2c(c1)/C(=C/c1sc(=S)n(Cc3ccco3)c1O)C=N2`, for which the growth in the assay on NCI-H23 lung is 51%; in the assay with NCI-H226 lung it was 71.4%; in the assay on NCI-H322M lung, 89%; with HOP-62 NSCLC, 39.6%; with NCI-H460 lung, 9.07% (active); with HOP-92 NSCLC, 77.5%. The growth was 32.5% with NCI-H522 lung, 57.9% with A549/ATCC NSCLC, 46.2% in the assay with 786-0 renal and 25.4% in the assay with COLO 205 colon.

For the compound `O=c1ccn(Cc2cn(-c3c4ccccc4nc4ccccc34)nn2)c(=O)[nH]1`, the growth was 94% in the assay on NCI-H23 lung; 102% with NCI-H226 lung; 99.2% in the assay with NCI-H322M lung; 97.7% with HOP-62 NSCLC; 96.5% with NCI-H460 lung; 84.7% in the assay with HOP-92 NSCLC. The growth was -57.4% (active) with NCI-H522 lung, 91.2% in the assay with A549/ATCC NSCLC, 90.9% in the assay on 786-0 renal and 108% in the assay on COLO 205 colon.

Regarding `COc1ccc2c(c1)C(C)Cc1c(ncnc1-n1c(C)nc3ccccc31)N2C` (stereo not given), the growth was 30.2% in the assay with NCI-H23 lung; 63.7% in the assay with NCI-H226 lung; 39.5% in the assay on NCI-H322M lung; 33.6% in the assay on HOP-62 NSCLC; 7.77% (active) in the assay on NCI-H460 lung; -4.69% (active) in the assay with HOP-92 NSCLC. Also, the growth was 20.9% in the assay with NCI-H522 lung, 35.2% in the assay on A549/ATCC NSCLC, 29.2% in the assay with 786-0 renal and -11.3% (active) with COLO 205 colon.

Consider `O=C(Nc1ccc(F)cc1F)c1cc(F)ccc1O`, for which the growth in the assay with NCI-H23 lung was -6.29% (active); in the assay on NCI-H226 lung, 4.02% (active); in the assay with NCI-H322M lung, -6.69% (active); in the assay with HOP-62 NSCLC it was 16.4%; in the assay with NCI-H460 lung, 7.51% (active); with HOP-92 NSCLC it was -29.9% (active). For the same compound, the growth in the assay on NCI-H522 lung was -6.24% (active); with A549/ATCC NSCLC, 18%; in the assay on 786-0 renal it was 13.3%; in the assay on COLO 205 colon, 81.1%.

For the compound `NC(=O)C1(Nc2ccc(Br)cc2)CCCC1`, the growth is 97.5% in the assay on NCI-H23 lung; 98.9% in the assay on NCI-H226 lung; 107% in the assay with NCI-H322M lung; 103% with HOP-62 NSCLC; 110% with NCI-H460 lung; 110% in the assay with HOP-92 NSCLC. In addition, the growth in the assay with NCI-H522 lung is 92.9%; in the assay with A549/ATCC NSCLC it was 103%; in the assay on 786-0 renal, 102%; in the assay on COLO 205 colon, 104%.

In the case of `CCCCC[C@H](O)C/C=C1/C(=O)C=C[C@@H]1C/C=C\CCCC(=O)O`, the growth in the assay with NCI-H23 lung is 74.6%; with NCI-H226 lung, 83.7%; in the assay with NCI-H322M lung, 91.1%; in the assay on HOP-62 NSCLC it was 84.1%; with NCI-H460 lung, 66.9%; in the assay on HOP-92 NSCLC, 97.2%. Further, the growth is 46.3% with NCI-H522 lung, 81% with A549/ATCC NSCLC, 83.3% in the assay with 786-0 renal and 78% in the assay on COLO 205 colon.

Turning to `COc1ccc(OC)c(/C=C/c2nnc(Nc3ccccc3)o2)c1`, the growth in the assay on NCI-H23 lung is 97.3%; with NCI-H226 lung, 89.7%; in the assay with NCI-H322M lung, 99.6%; in the assay on HOP-62 NSCLC, 106%; in the assay on NCI-H460 lung, 97.2%; in the assay with HOP-92 NSCLC, 62.5%. The growth in the assay on NCI-H522 lung is 82.3%; in the assay on A549/ATCC NSCLC, 96.5%; in the assay on 786-0 renal it was 87.4%; in the assay with COLO 205 colon it was 129%.

`CC(=O)OC[C@H]1OC(Sc2sc(C(=O)c3ccc(C)cc3)c(N)c2-c2nc3ccccc3s2)[C@H](OC(C)=O)[C@@H](OC(C)=O)[C@@H]1OC(C)=O` (stereo not given in full): the growth in the assay with NCI-H23 lung was 56.1%; with NCI-H226 lung, 30.3%; in the assay with NCI-H322M lung, 81.3%; in the assay on HOP-62 NSCLC, 61.5%; with NCI-H460 lung, 43.7%; in the assay with HOP-92 NSCLC it was 58.8%. Moreover, the growth was 82.1% with NCI-H522 lung, 81.9% in the assay on A549/ATCC NSCLC, 47.4% in the assay on 786-0 renal and 92.2% with COLO 205 colon.
